This passage reports composite z-score and z-score results from PubChem BioAssay.

Assay [1] deals with PRMT1 (protein arginine N-methyltransferase 1). Briefly: PRMT1 binders on small-molecule microarrays, primary screen, biochemical, small-molecule microarray, 635 nm fluorescence (AID 1088).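 Also: binding of Prmt1 protein to compounds spotted on small-molecule microarray slides.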 The following applies: small-molecule microarray binding, higher = more signal.
Assay [2] is described as follows: yeast growth modulation, basal conditions, primary screen, YJM789 clinical isolate, OD600, 24 h (AID 1089).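 Also: growth of clinical yeast isolate S. cerevisiae YJM 789 seeded 1000 cells per well; test concentration not given here.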 As to conditions: S. cerevisiae YJM789 growth, higher = more signal, called active from +8 up or from −8 down.
Assay [3] is described as follows: fission yeast growth modulation, primary screen, strain 972, OD600, 24 h, no modulator (AID 1090).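 Also: basal condition with compound alone and no growth modifier present; test concentration not given here.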 As to conditions: S. pombe 972 growth, higher = more signal, called active from +8 up or from −8 down.
A short description of assay [4]: S. cerevisiae growth modulation with rapamycin, primary screen, strain BY4716, OD600, 96 h (AID 1091). Also: test concentration not given here. As to conditions: higher = more signal, called active from +8 up or from −8 down.
For assay [5], the target named is Torsin-1A-interacting protein 2 (Homo sapiens) (UniProt Q8NFQ8). Briefly: LULL1 binders on small-molecule microarray, primary screen, cell lysate, human LULL1 lysate, 635/667 nm fluorescence (AID 1092).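 Also: probe is lysate of COS7 cells overexpressing human LULL1; score merges per-feature 667 nm fluorescence with signal-to-noise.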 The following applies: hLULL1 lysate binding, 635 nm fluorescence, higher = more signal.
A short description of assay [6]: E. coli growth modulation, two-sided OD650, primary screen, E. coli filamentation project, strain DRC41, 24 h (AID 1093).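 Also: MC1000 strain lacking acrAB efflux and sulA so SOS filamentation is blocked; test concentration not given here.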 The following applies: OD650, 24 h, higher = more signal, called active from +8 up or from −8 down.
Assay [7] can be described thus: small-molecule microarray binders of probe aLefty2, primary screen, biochemical, biotinylated probe, 635/667 nm fluorescence (AID 1094).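 Also: score merges spot fluorescence near 667 nm with spot signal-to-noise ratio.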 As to conditions: higher = more signal.
Assay [8] has as its system Noggin (protein binding on small-molecule microarray). Briefly: Noggin binders on small-molecule microarray, primary screen, biochemical, 635/667 nm fluorescence (AID 1095).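 Also: score merges 667 nm feature fluorescence with signal to noise over triplicate slides.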 As to conditions: 635 nm fluorescence, higher = more signal.
Assay [9] deals with Neurogenic locus notch homolog protein 3 (Homo sapiens) (UniProt Q9UM47). The assay can be described thus: NOTCH3 binders on small-molecule microarray, primary screen, biochemical, 635/667 nm fluorescence (AID 1096). As to conditions: NOTCH3 binding, 635 nm fluorescence, higher = more signal.
Assay [10] can be described thus: small-molecule microarray binders of probe aEGFR, primary screen, biochemical, biotinylated probe, 635/667 nm fluorescence (AID 1097).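 Also: probe is a biotinylated anti-EGFR antibody binding compounds printed on slides; score combines fluorescence near 667 nm and signal to noise of each spot.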 As to conditions: higher = more signal.

The source made the active and inactive calls.

Torsin-1A-interacting protein 2 (Homo sapiens), sequence (Q8NFQ8 whole entry, looked up): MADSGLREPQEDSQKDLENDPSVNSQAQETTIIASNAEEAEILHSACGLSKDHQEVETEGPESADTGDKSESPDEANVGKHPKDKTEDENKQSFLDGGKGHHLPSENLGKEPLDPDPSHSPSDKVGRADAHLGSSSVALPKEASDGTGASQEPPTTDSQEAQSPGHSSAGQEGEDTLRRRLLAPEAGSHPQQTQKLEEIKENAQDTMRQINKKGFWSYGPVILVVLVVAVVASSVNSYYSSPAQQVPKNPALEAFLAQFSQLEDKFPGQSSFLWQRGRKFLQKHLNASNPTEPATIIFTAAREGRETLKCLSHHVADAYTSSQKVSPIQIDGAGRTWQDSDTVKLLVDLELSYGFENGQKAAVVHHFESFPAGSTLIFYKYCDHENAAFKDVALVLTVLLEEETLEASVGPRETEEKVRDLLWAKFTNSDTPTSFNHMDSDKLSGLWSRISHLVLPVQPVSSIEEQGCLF
Neurogenic locus notch homolog protein 3 (Homo sapiens), sequence (Q9UM47 whole entry, looked up): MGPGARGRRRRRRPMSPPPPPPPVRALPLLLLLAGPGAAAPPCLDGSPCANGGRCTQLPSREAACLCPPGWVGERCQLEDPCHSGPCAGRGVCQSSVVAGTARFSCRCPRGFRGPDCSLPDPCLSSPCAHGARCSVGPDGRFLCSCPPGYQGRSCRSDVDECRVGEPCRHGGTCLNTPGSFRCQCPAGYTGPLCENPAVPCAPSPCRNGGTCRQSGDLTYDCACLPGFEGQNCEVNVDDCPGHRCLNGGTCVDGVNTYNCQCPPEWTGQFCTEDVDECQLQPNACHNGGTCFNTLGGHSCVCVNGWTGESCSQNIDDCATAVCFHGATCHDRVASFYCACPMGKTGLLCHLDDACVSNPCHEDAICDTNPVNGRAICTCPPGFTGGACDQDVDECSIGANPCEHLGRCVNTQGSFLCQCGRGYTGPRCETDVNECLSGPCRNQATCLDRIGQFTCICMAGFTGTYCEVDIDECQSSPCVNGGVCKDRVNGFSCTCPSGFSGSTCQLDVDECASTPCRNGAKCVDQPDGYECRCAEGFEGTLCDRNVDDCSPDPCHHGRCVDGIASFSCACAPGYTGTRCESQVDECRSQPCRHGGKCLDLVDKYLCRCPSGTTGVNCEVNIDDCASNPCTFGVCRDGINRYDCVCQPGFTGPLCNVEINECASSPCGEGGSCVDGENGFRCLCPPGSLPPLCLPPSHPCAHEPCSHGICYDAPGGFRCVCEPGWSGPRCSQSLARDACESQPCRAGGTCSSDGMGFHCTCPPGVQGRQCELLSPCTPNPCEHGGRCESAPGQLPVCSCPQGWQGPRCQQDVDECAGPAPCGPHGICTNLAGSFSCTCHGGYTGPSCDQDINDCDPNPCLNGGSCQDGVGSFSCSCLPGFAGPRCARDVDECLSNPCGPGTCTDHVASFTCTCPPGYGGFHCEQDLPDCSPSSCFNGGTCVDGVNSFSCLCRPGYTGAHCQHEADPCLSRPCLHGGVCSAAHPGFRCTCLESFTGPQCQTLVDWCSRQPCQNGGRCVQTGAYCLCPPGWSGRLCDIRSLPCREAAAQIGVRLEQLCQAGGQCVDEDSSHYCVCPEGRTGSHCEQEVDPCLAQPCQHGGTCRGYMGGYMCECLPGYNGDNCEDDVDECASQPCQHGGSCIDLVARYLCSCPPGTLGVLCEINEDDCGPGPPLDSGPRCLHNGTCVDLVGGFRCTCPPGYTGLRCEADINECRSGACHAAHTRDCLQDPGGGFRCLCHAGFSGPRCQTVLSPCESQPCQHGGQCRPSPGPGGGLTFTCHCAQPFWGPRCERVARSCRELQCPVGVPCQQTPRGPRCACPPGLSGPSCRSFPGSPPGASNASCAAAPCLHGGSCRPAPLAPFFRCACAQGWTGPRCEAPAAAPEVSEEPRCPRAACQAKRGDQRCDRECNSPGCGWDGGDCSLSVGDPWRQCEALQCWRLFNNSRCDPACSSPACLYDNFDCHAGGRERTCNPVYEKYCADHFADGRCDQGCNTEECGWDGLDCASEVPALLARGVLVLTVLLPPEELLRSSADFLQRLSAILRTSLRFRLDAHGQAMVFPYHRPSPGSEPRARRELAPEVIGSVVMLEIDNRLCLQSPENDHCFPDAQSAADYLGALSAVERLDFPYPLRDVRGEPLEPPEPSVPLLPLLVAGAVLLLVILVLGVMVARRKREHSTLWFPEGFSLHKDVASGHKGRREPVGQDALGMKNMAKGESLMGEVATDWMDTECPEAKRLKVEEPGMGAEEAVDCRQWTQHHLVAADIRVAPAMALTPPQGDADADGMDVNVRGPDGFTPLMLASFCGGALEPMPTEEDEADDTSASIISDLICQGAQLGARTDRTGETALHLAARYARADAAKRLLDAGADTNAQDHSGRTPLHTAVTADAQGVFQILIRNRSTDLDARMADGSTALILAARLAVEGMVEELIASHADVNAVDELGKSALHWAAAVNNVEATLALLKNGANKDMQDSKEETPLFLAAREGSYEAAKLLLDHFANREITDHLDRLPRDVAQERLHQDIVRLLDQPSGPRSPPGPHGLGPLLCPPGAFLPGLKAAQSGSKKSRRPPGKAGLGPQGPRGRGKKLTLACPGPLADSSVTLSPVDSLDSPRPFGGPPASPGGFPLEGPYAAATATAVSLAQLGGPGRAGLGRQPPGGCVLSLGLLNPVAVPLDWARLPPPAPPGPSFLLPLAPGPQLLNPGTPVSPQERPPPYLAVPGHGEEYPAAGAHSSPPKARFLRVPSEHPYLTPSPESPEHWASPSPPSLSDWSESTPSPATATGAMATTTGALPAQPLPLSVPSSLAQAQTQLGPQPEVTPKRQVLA

As for `CCN(CC)c1ccc(N2CC=CC34O[C@@H]5C=CCCOC(=O)C5[C@H]3C(=O)N(CCCCCO)[C@@H]4C2=O)cc1` (stereo not given in full), the composite z-score in assay [1] was -0.203; in assay [5], 0.965; in [7] it was -0.126; in [8], -0.514; in assay [9], -0.272; in [10] it was -0.168. For the same compound, the z-score in [2] was -0.847 (inactive); in assay [3], -1.3 (inactive); in assay [4], -0.818 (inactive); in assay [6] it was 2.85 (inactive).
For `CC(C)CNC(=O)[C@@]1(c2ccc([N+](=O)[O-])cc2)CC(=O)N(CC23CC4CC(CC(C4)C2)C3)[C@@H]1c1ccc(CO)cc1I`, the composite z-score in [1] was 1.54; in assay [5], 3.06; in [7] it was -0.0144; in [8], 1.3; in assay [9], 1.09; in [10], -0.0088. Moreover, the z-score in [2] was 0.951 (inactive); in [3], 0.864 (inactive); in assay [4], 3.26 (inactive); in [6], -0.569 (inactive).
As to `O=C1O[C@@H](c2ccccc2)[C@@H](c2ccccc2)N2[C@@H](c3ccccc3OCCO)[C@]3(C(=O)Nc4ccc(C#CC5(O)CCCCCC5)cc43)[C@@H](C(=O)Nc3nc4ccccc4s3)[C@H]12`, the composite z-score in assay [1] came to 1.56; in assay [5] it was 2.19; in [7] it was 0.01; in [8], 1.33; in assay [9], 1.06; in assay [10], 1.01. Besides, the z-score in assay [2] is 1.39 (inactive); in [3] it was 1.96 (inactive); in [4], 3.42 (inactive); in assay [6] it was 0.0499 (inactive).
In the case of `COCCCNC(=O)[C@@]1(CCC(=O)OC(C)(C)C)N=C(c2ccc(OCCCO)cc2)O[C@H]1c1ccccc1CN=[N+]=[N-]`, the composite z-score turned out to be 1.26 in assay [1]; 3.74 in [5]; 0.194 in assay [7]; 0.624 in assay [8]; 1.06 in assay [9]; 0.305 in assay [10]. Moreover, the z-score in [2] was -0.187 (inactive); in assay [3], -0.738 (inactive); in assay [4] it was -0.363 (inactive); in assay [6] it was 0.316 (inactive).
Turning to `CC(C)CNC(=O)[C@@]1(c2ccc([N+](=O)[O-])cc2)CC(=O)N(CC23CC4CC(CC(C4)C2)C3)[C@@H]1c1ccc(CO)cc1`, the composite z-score is 1.52 in assay [1]; 2.14 in assay [5]; 0.0054 in assay [7]; 0.661 in [8]; 0.708 in [9]; -0.0897 in assay [10]. The z-score in assay [2] is -1.73 (inactive); in assay [3], -1.1 (inactive); in [4], 0.226 (inactive); in assay [6] it was 2.86 (inactive).
In the case of `O=C1[C@]2(CO)C=C(Br)[C@@H](C[C@@H]2c2ccccc2)[C@@]12CO2`, the composite z-score is -0.756 in assay [1]; -0.556 in [5]; -0.227 in assay [7]; 0.0401 in assay [8]; 0.224 in assay [9]; -0.0828 in assay [10]. In addition, the z-score in assay [2] was -0.904 (inactive); in assay [3], -3.06 (inactive); in [4], -0.666 (inactive); in assay [6] it was 0.0737 (inactive).
Take `O=C1N(CCS(=O)(=O)c2ccccc2)Cc2ccccc2C[C@]12N=C(c1ccc(OCCCO)cc1)O[C@@H]2c1ccccc1`: the composite z-score in assay [1] was 1.54; in [5], 3.45; in assay [7], 0.366; in [8] it was 1.2; in assay [9] it was 1.05; in [10] it was 0.177. The z-score in assay [2] is -0.452 (inactive); in [3], 1.2 (inactive); in [4], 4.94 (inactive); in [6] it was 0.175 (inactive).
As for `O=C(CCN1CCOCC1)c1cccc(O)c1`, the composite z-score in assay [1] turned out to be 1.3; in [5] it was 0.571; in assay [7], 0.197; in assay [8], 0.645; in [9] it was 1.07; in [10] it was 0.234. Moreover, the z-score was -1.35 (inactive) in assay [2], -5.52 (inactive) in assay [3], -1.01 (inactive) in [4] and -2.03 (inactive) in [6].
`Cc1c(NC(=O)CC#N)c(=O)n(-c2ccccc2)n1C`: the composite z-score is 0.175 in [1]; 1.16 in assay [5]; -0.225 in [7]; 0.407 in [8]; 0.66 in assay [9]; -0.0856 in assay [10]. Moreover, the z-score in [2] is -1.36 (inactive); in [3] it was -0.263 (inactive); in [4], -0.722 (inactive); in [6], -0.325 (inactive).
`[N-]=[N+]=NCc1ccccc1[C@@H]1OC(c2ccc(OCCCO)cc2)=N[C@]1(Cc1ccccc1N=[N+]=[N-])C(=O)NCc1ccccc1`: the composite z-score in [1] is 1.55; in [5], 2.45; in assay [7] it was 0.139; in assay [8] it was 0.646; in [9] it was 1.13; in [10] it was 0.123. Moreover, the z-score in assay [2] was 1.1 (inactive); in assay [3], 1.44 (inactive); in [4], 8.41 (active); in assay [6], -0.911 (inactive).
Take `COCCOC(=O)N1C(=O)[C@@]2(c3cc(C#CCNC(N)=O)ccc31)[C@H](c1ccccc1OCCO)N1[C@H](c3ccccc3)[C@H](c3ccccc3)OC(=O)[C@H]1[C@@H]2C(N)=O`: the composite z-score is 1.55 in assay [1]; -0.0889 in [5]; -0.0823 in assay [7]; 1.1 in [8]; 1.09 in [9]; -0.0512 in assay [10]. For the same compound, the z-score in assay [2] was 1.86 (inactive); in assay [3] it was 1.59 (inactive); in assay [4], 3.25 (inactive); in assay [6], -0.244 (inactive).
Regarding `COc1ccc([Si](C)(C)[C@@H]2[C@@H](CCn3cc([C@H](O)c4ccccc4)nn3)O[C@]3(C(=O)N(Cc4ccc(N5C(=O)c6cccc7cccc5c67)cc4)c4ccccc43)[C@H]2C)cc1`, the composite z-score in assay [1] was 0.534; in [5], 1; in [7] it was -0.0237; in [8], -0.345; in [9], 0.0481; in assay [10], -0.217. The z-score in assay [2] is 0.316 (inactive); in assay [3] it was -0.197 (inactive); in [4] it was 1.64 (inactive); in assay [6], 1.05 (inactive).
Take `[N-]=[N+]=Nc1ccccc1[C@H]1OC(c2ccc(OCCCO)cc2)=N[C@@]1(CCS(=O)(=O)c1ccccc1)C(=O)O`: the composite z-score in [1] is 0.164; in [5], 3.2; in [7], 0.308; in [8], -0.688; in assay [9], -0.0883; in [10] it was -0.179. Also, the z-score in assay [2] is -0.775 (inactive); in assay [3] it was -3.52 (inactive); in assay [4], -0.0047 (inactive); in [6], 1.46 (inactive).
Turning to `CC(=O)C1=CCC(c2ccccc2)N(S(=O)(=O)c2ccc(C)cc2)C1` (stereo not given), the composite z-score is 1.53 in [1]; 2.6 in assay [5]; -0.0118 in [7]; 0.229 in [8]; 0.821 in assay [9]; -0.039 in assay [10]. The z-score was -1.31 (inactive) in assay [2], 0.888 (inactive) in assay [3], 4.92 (inactive) in [4] and -1.03 (inactive) in [6].
For the compound `COc1ccc(CCN2C(=O)[C@@]3(Cc4ccccc42)c2ccccc2C(=O)N(Cc2ccccc2Cl)[C@H]3c2ccc(CO)cc2)cc1`, the composite z-score in [1] is 1.34; in assay [5], 0.494; in [7], -0.126; in [8], -1.05; in assay [9], -0.981; in [10], -0.169. Also, the z-score was -0.411 (inactive) in assay [2], -1.51 (inactive) in [3], -1.24 (inactive) in assay [4] and 0.169 (inactive) in [6].
